Ten compounds from PubChem BioAssay can be followed below.

Test [1] in a line: HepG2 liver cancer cell viability effects, profiling panel, resazurin fluorescence, 24 h, PK04 Diversity Set (AID 1172). To be noted: higher = more signal. (The colour change of resazurin is a common sign of viable cells or microbes.)
Test [2] in a line: basal S. cerevisiae growth modulation, no modifier, primary screen, OD600, strain BY4716, 24 h, basal condition (AID 1173). To be noted: OD600, 24 h, higher = more signal, called active from +8 up or from −8 down.
Test [3] is described as follows: MM1S myeloma cell viability, profiling panel, resazurin fluorescence, basal, 24 h, PK04 Diversity Set (AID 1174).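 Also: MM1S multiple myeloma cell line.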 To be noted: higher = more signal, called active from +8 up or from −8 down.
Test [4] addresses Dihydroorotate dehydrogenase (quinone), mitochondrial (Plasmodium falciparum (isolate 3D7)) (UniProt Q08210). Description: PfDHODH enzyme inhibitors, primary screen, biochemical, C-terminal His tag, absorbance 600 nm (AID 1175).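 Also: recombinant parasite enzyme with a five histidine tag at its C terminus.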 To be noted: DCIP absorbance 600 nm, higher = more signal, called active from +8 up or from −8 down.
Test [5] is described as follows: S. cerevisiae RM11-1a growth modifiers, primary screen, strain RM11-1a, OD600, basal, 24 h (AID 1177).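 Also: cultures grown under basal conditions with no added stressor.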 To be noted: OD600, 24 h, higher = more signal, called active from +8 up or from −8 down.
Test [6] can be described thus: E. coli acrAB mutant growth effects, primary screen, E. coli filamentation inducers, strain DRC39, OD650, 24 h (AID 1178).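 Also: growth measured as culture turbidity by optical density at 650 nm.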 To be noted: higher = more signal, called active from +8 up or from −8 down.
A short description of test [7]: E. coli acrAB mutant growth effects, primary screen, E. coli filamentation inducers, strain DRC39, OD650, 48 h (AID 1179).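 Also: screen aims at cell division blockers that make cells filament.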 To be noted: E. coli DRC39 delta-acrAB growth, higher = more signal, called active from +8 up or from −8 down.
Test [8] in a line: RPMI8226 myeloma cell viability, profiling panel, resazurin fluorescence, basal, 24 h, PK04 Diversity Set (AID 1180).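 Also: RPMI8826 multiple myeloma cell line at 5000 cells per well.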 To be noted: higher = more signal.
Test [9] has as its target E3 ubiquitin-protein ligase XIAP (Homo sapiens) (UniProt P98170). Description: XIAP binders, primary screen, biophysical, small-molecule microarray, fluorescence 635 nm (AID 1181).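 Also: score merges 667 nm emission and signal to noise over triplicate slides.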 To be noted: small-molecule microarray binding, higher = more signal.
In test [10] the test system is XIP peptide (Xip251-270) binding. Description: small-molecule binders of XIP peptide, primary screen, biochemical, small-molecule microarray, fluorescence 635/667 nm, 0.1 µg/mL protein (AID 1182). To be noted: fluorescent protein binding, 635 nm, higher = more signal, called active from +8 up or from −8 down.
Test [11] deals with XIP peptide (Xip251-270). Description: small-molecule binders of XIP peptide, primary screen, biochemical, small-molecule microarray, fluorescence 635/667 nm, 0.5 µg/mL protein (AID 1183). To be noted: small-molecule microarray binding, fluorescence 635 nm; higher = more signal.
Test [12] in a line: Plasmodium falciparum growth inhibition, primary screen, strain 3D7, DAPI fluorescence, 100 nL (AID 1184).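 Also: parasites grown inside human red blood cells in medium with human serum.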 To be noted: P. falciparum 3D7 growth, 3 d, higher = more signal.
For test [13], the target named is Homeobox protein Hox-A13 (Mus musculus) (UniProt Q62424). Description: inhibitors of HoxA13-DNA binding, primary screen, biochemical, fluorescence polarization, labeled oligonucleotide (AID 1185). To be noted: 15 min, higher = more signal, called active from +8 up or from −8 down. In general terms: Polarisation of emitted light reports the rotation of a fluorescent probe.

Test [14] can be described thus: inhibitors of hydroxyurea-induced Chk1 phosphorylation, primary screen, imaging, HeLa, phospho-Chk1 antibody, percent positive cells (AID 1186). To be noted: hydroxyurea-induced phospho-Chk1 immunofluorescence imaging, higher = more signal.
Test [15] in a line: inhibitors of hydroxyurea-induced Chk1 phosphorylation, primary screen, imaging, HeLa, phospho-Chk1 nuclear intensity (AID 1187). To be noted: hydroxyurea-induced phospho-Chk1 immunofluorescence imaging, higher = more signal.

Active and inactive are the calls of the source. Unless noted, no rule for the calls is given here.

Sequence of E3 ubiquitin-protein ligase XIAP (Homo sapiens) (P98170 whole entry, looked up): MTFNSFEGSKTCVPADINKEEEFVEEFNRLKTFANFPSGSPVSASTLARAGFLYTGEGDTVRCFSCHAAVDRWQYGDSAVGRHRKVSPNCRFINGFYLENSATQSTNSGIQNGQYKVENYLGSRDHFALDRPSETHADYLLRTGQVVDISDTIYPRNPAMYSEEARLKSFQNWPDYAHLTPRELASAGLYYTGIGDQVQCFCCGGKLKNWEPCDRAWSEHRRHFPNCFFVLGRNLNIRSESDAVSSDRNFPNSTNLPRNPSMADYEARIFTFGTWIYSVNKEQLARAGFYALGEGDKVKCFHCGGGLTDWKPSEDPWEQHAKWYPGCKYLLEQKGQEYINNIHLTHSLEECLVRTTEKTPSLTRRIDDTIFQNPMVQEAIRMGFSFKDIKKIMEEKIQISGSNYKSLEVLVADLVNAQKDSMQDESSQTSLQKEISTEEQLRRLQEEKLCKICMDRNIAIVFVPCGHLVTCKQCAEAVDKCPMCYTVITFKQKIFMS
Sequence of Homeobox protein Hox-A13 (Mus musculus) (Q62424 whole entry, looked up): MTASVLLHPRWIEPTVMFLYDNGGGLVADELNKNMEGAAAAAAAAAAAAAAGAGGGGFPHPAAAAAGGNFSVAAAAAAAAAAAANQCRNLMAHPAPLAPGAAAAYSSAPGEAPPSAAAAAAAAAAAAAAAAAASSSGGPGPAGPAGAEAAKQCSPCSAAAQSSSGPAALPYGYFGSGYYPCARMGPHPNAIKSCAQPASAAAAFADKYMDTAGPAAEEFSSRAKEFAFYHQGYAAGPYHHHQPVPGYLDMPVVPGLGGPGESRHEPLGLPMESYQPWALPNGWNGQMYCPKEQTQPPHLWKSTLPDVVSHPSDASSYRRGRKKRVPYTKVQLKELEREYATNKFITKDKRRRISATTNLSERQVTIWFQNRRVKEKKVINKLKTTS
Sequence of Dihydroorotate dehydrogenase (quinone), mitochondrial (Plasmodium falciparum (isolate 3D7)) (Q08210 whole entry, looked up): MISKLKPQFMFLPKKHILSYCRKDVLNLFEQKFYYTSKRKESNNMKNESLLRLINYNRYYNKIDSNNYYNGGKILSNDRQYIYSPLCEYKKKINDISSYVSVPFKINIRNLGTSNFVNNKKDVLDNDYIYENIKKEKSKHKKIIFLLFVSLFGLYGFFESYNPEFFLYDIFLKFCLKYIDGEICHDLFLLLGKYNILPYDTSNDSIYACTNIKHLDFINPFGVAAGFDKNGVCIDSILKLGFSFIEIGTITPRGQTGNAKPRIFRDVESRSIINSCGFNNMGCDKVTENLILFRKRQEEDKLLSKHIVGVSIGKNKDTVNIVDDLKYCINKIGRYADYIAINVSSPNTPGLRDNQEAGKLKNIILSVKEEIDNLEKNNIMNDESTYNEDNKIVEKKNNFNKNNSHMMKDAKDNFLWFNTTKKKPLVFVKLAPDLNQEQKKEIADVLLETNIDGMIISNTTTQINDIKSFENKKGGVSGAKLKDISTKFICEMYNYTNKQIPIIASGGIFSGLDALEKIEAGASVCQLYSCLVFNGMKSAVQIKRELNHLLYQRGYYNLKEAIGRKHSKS

As for `NC(=O)NCC#Cc1ccc2c(c1)[C@]1(C(=O)N2)[C@H](C(=O)N2CCCCCCC2)[C@H]2C(=O)O[C@H](c3ccccc3)[C@H](c3ccccc3)N2[C@@H]1c1ccccc1OCCO`, the z-score is 0.237 in [1]; -0.643 (inactive) in [2]; 1.4 (inactive) in test [3]; 0.827 (inactive) in test [5]; 0.218 (inactive) in [6]; 0.125 (inactive) in [7]. Besides, the z-score was 1.13 in test [8]; -1.83 in test [12]; 4.43 (inactive) in test [13]; 0.323 (inactive) in [14]; 0.671 (inactive) in [15]. Besides, the composite z-score in test [4] was -0.121 (inactive); in test [9], 0.306; in test [10], 4.02 (inactive); in test [11], 0.486.

For `COC(=O)c1c(CC[C@@H](CO)NC(=O)N[C@H](Cn2cc(-c3cncn3C)nn2)C(C)C)oc(C(C)=O)c1C(=O)OC`, the z-score in test [1] was -0.623; in [2], -0.476 (inactive); in test [3], 0.254 (inactive); in test [5] it was -1.06 (inactive); in [6] it was 2.37 (inactive); in test [7], 1.47 (inactive). Further, the z-score in test [8] was -0.0832; in [12], -2.19; in [13], 3.03 (inactive); in [14], -0.139 (inactive); in [15], 0.233 (inactive). For the same compound, the composite z-score is -4.63 (inactive) in test [4], -0.0884 in test [9], 1.88 (inactive) in [10] and -0.0139 in test [11].

`CC(C)[Si]1(C(C)C)OCc2cc(C3CC3)nc(-c3ccccc3)c21`: the z-score in test [1] is 0.883; in [2] it was -1.53 (inactive); in [3], 0.972 (inactive); in [5], -1.75 (inactive); in [6], 1.39 (inactive); in test [7] it was 0.656 (inactive). The z-score in [8] is 0.536; in test [12], -1.16; in test [13], -0.631 (inactive); in test [14] it was -0.37 (inactive); in [15], -0.0248 (inactive). Besides, the composite z-score in test [4] is 0.135 (inactive); in test [9], 0.0399; in test [10], 0.119 (inactive); in [11] it was 0.939.

In the case of `O=[N+]([O-])c1ccc(C[n+]2ccc3ccc(O)cc3c2)o1`, the z-score in test [1] is -0.104; in test [2], -5.54 (inactive); in test [3] it was 0.342 (inactive); in test [5], -0.234 (inactive); in test [6] it was -0.55 (inactive); in [7], -0.688 (inactive). The z-score is 0.405 in test [8]; 0.87 in test [12]; -5.47 (inactive) in test [13]; -0.0465 (inactive) in test [14]; -0.0404 (inactive) in [15]. Also, the composite z-score in test [4] is -2 (inactive); in test [9], 0.411; in test [10] it was 1.14 (inactive); in test [11], 0.676.

For `CO[C@H]1COC(=O)[C@H](C)NC(=O)CC=C[C@@H](C)[C@H](NS(=O)(=O)c2ccc(C)cc2)COC(=O)[C@@H](OCc2ccccc2)C=C[C@@H]1C`, the z-score was 0.618 in test [1]; 0.156 (inactive) in test [2]; 1.03 (inactive) in test [3]; 1.25 (inactive) in [5]; 0.292 (inactive) in [6]; 0.104 (inactive) in test [7]. The z-score in [8] is 0.775; in test [12], -0.569; in [13], -1.21 (inactive). For the same compound, the composite z-score is 0.604 (inactive) in test [4], -0.0123 in test [9], -0.253 (inactive) in test [10] and 0.72 in [11].

On to `CCOC(=O)C[C@H]1[C@H](OC(=O)c2cc3ccccc3oc2=O)[C@@H](NC(=O)c2ccc3ccccc3c2)c2cc(OCCCO)ccc2N1C(=O)c1ccc2ccccc2n1`, for which the z-score in test [1] is 0.272; in test [2] it was -2.13 (inactive); in [3] it was 0.0578 (inactive); in test [5] it was -1.06 (inactive); in [6] it was 2.52 (inactive); in test [7] it was 1.23 (inactive). In addition, the z-score in test [8] is -0.536; in test [12], -1.6; in test [13], -1.06 (inactive); in test [14] it was -0.0364 (inactive); in test [15], 0.034 (inactive). The composite z-score is -0.172 (inactive) in test [4], -0.0454 in test [9], 0.227 (inactive) in [10] and -0.333 in [11].

Turning to `C=CCc1cccc([C@H]2N[C@H](C(=O)O)CC[C@@H]2C)c1`, the z-score in test [1] was 0.615; in [2] it was 0.182 (inactive); in test [3], 0.948 (inactive); in [5] it was 1.14 (inactive); in test [6], 0.0903 (inactive); in test [7], 0.129 (inactive). Moreover, the z-score in [8] was 1.02; in test [12] it was -0.441; in test [13], 0.811 (inactive). Also, the composite z-score in test [4] is 1.09 (inactive); in test [9] it was -0.0476; in [10] it was 0.517 (inactive); in [11] it was 0.921.

Take `COCCOC(=O)N1C(=O)[C@@]2(c3cc(C#CCNC(N)=O)ccc31)[C@H](c1ccc(OCCO)cc1)N1[C@H](c3ccccc3)[C@H](c3ccccc3)OC(=O)[C@H]1[C@@H]2C(=O)N1CCCCCCC1`: the z-score in [1] was 0.377; in test [2], 1.52 (inactive); in test [3], 1.2 (inactive); in test [5], 2 (inactive); in [6], -0.132 (inactive); in test [7] it was 0.538 (inactive). The z-score was 1.41 in test [8]; -2.1 in [12]; -11.3 (active) in [13]; 0.174 (inactive) in [14]; 0.272 (inactive) in [15]. Further, the composite z-score in [4] is 0.0238 (inactive); in test [9], -0.0559; in test [10] it was 0.067 (inactive); in test [11] it was -0.26.

For the compound `CCN1C(C)=C(C(=O)OC)[C@@H](c2ccccc2)N2C(=O)[C@@]3(C(=O)OC)O[C@@]12[C@@H]1C(=O)N(C)C(=O)[C@@H]13`, the z-score was 0.976 in test [1]; -0.684 (inactive) in test [2]; 0.947 (inactive) in [3]; 0.335 (inactive) in test [5]; -0.234 (inactive) in test [6]; -0.992 (inactive) in test [7]. In addition, the z-score is 1.09 in test [8], -0.138 in test [12] and -0.663 (inactive) in test [13]. Further, the composite z-score in test [4] is 1.18 (inactive); in test [9], -0.0454; in test [10], 1.38 (inactive); in test [11], 0.87.

For `CCOC(=O)C[C@H]1[C@H](OC(=O)Cc2ccc3c(c2)OCO3)[C@@H](NC(=O)CC(C)C)c2cc(OCCCO)ccc2N1C(=O)c1ccccc1`, the z-score was 1.05 in test [1]; -1.05 (inactive) in test [2]; 0.548 (inactive) in test [3]; -0.606 (inactive) in test [5]; 2.13 (inactive) in [6]; 1.65 (inactive) in test [7]. The z-score in test [8] was 0.458; in test [12], -0.584; in [13], -1.41 (inactive); in test [14] it was -0.398 (inactive); in test [15], -0.321 (inactive). Further, the composite z-score in [4] was 0.679 (inactive); in test [9], 0.0015; in [10], 0.443 (inactive); in [11], -0.487.
